Screening data as filed in PubChem.
Rows were chosen to be rich in hits. Some 2.9% of all compounds tested hit in one or more screens of this group.
ADAM10 inh: ADAM10 inhibition, QFRET primary screen; O14672; recombinant ADAM10, EDANS/DABCYL FRET peptide cleavage, 3 h; inhibition, % at 7 µM; 370,000 tested, 0.62% active;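 active = inhibition above a per-campaign cutoff equal to the mean of compounds falling between control-based bounds plus 3 SD, cut at about 20% in these data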
Target sequence (O14672 214-748 limits assumed): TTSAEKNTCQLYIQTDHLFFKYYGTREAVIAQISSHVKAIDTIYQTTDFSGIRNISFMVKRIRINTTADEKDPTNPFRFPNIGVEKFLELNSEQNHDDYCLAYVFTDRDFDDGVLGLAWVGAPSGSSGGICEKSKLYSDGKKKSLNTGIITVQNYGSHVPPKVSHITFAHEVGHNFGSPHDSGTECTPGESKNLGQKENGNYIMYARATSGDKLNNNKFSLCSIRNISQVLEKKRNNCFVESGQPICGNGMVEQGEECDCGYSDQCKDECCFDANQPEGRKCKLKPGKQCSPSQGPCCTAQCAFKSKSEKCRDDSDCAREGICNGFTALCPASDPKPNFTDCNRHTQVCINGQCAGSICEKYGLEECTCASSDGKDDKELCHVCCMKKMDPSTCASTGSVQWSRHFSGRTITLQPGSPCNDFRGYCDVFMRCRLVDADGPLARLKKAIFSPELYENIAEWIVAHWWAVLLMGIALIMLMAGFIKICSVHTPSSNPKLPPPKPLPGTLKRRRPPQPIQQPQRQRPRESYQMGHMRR
PLC-gamma1 inh: inhibitors of human phospholipase C gamma1; purified PLC-gamma1, fluorogenic substrate, fluorescence; 370,000 tested, 0.84% active; AID 720700; P19174; inhibition, % at 12.2 µM; in the data active = inhibition above about 9.5%
ADAM17 inh: ADAM17 inhibition, QFRET primary screen | AID 720648 | recombinant ADAM17, EDANS/DABCYL FRET peptide cleavage | P78536 | inhibition, % at 6.95 µM | 370,000 tested, 0.83% active;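 active = inhibition above the mean of compounds lying between control limits plus 3 SD, set per campaign, cut at about 8.5% in these data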
PLCb3 inh: inhibitors of human phospholipase C beta3 | Purified PLC-beta3, fluorogenic substrate, fluorescence | inhibition, % at 12.2 µM | 370,000 tested, 0.18% active | AID 720704; in the data active = inhibition above about 11%
proKLK7 act: activators of human kallikrein-7 zymogen. P49862. activation, % at 7 µM. 370,000 tested, 0.9% active. purified proKLK7, EDANS-DABCYL substrate fluorescence; 100% is mature enzyme control, 0% vehicle;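 active = activation above the mean of all tested compounds plus 3 SD, computed per campaign excluding outliers beyond control limits, cut at about 13% in these data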
KLK7 act conf: confirmation of human kallikrein-7 zymogen activators. 3,200 tested, 68% active. purified proKLK7, EDANS-DABCYL substrate fluorescence; scaled: vehicle 0, mature enzyme 100. activation, % at 7 µM. shares compounds with proKLK7 act;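 active = activation, as change over the incubation, above the mean of all tested compounds plus 3 SD, cut at about 13% in these data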
EDANS interfere: optically interferes with EDANS-DABCYL signal, flagging KLK7 hits | activation, % at 7 µM | 3,200 tested, 80% active | AID 686952 | EDANS-DABCYL substrate fluorescence interference, no enzyme, 4 h; solvent 0%, active enzyme control 100% | shares compounds with proKLK7 act;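 active = activation above the all-compound mean plus 3 SD, ignoring values outside control-based bounds, cut at about 4.8% in these data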;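 note: value is the 4 h activation minus the activation read at time zero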
EDANS interf: EDANS fluorescence interference in dose response, no enzyme | EDANS-DABCYL peptide fluorescence interference | AID 720493 | 250 tested, 20% active | shares compounds with proKLK7 act | EC50, µM;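 active = compounds that raise the fluorescence signal in this interference counterscreen, with EC50 at or below 10 µM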;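 note: intact quenched peptide substrate alone read at 355 nm excitation and 520 nm emission; signal is fluorescence gain from T0 to T4 after four hours at room temperature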
A number is an active result; 0 = inactive; - = no result given.

SMILES	ADAM10 inh	PLC-gamma1 inh	ADAM17 inh	PLCb3 inh	proKLK7 act	KLK7 act conf	EDANS interfere	others
CN1C(=O)c2ccccc2N(C)C1c1cccc(O)c1 (stereo not drawn)	0	0	0	0	50.1	32.1	35.4
CCOc1ccc(-c2c(C(=O)N/N=C/c3cccs3)nnn2-c2nonc2N)cc1	0	0	0	0	0	-	-
C=CCC[C@H](Cc1ccc(F)cc1)C(=O)OC[C@H](Cc1c[nH]c2ccccc12)NC(=O)[C@@H](CC=C)CC(=O)N[C@@H](CO)Cc1ccccc1	0	0	0	0	0	-	-
C=CCN(CC#Cc1ccccc1)CC1CC1	0	0	0	0	0	-	-
C/C(=N\NC(=O)c1cc(-c2ccccc2C)nc2ccccc12)c1cccnc1	0	0	0	0	0	-	-
c1csc(C2Nc3ccccc3-c3nc4ccccc4n32)c1 (stereo not drawn)	0	0	0	0	89.7	29.8	27.3
CN1C(=O)SC(Nc2cccc3ccccc23)C1=O (stereo not drawn)	0	0	0	0	74.4	88.1	85.1
COC(=O)C1=NN(c2cccc(C)c2)C2C(=O)N(c3ccccc3OC)C(=O)C12 (stereo not drawn)	0	0	0	0	15	0	0
CCN(CC)CCN1C(=O)c2ccccc2NC1c1ccc(C)cc1 (stereo not drawn)	0	0	0	0	75	29	37
O=C(NCC1CCN(C(=O)C(=O)c2cccs2)CC1)c1ccncc1	0	0	0	0	0	-	-
CCn1c(SCC(=O)Nc2ccccc2-c2ccccc2)nnc1-c1ccc(C)cc1	0	0	0	0	0	-	-
C#CCOCCOCCOCCNc1nc(N2CCN(C(=O)[C@H](CCCCN)n3cc([C@@H](N)CC(C)C)nn3)CC2)nc(N2CCN(C(=O)[C@H](Cc3cc4ccccc4[nH]3)n3cc([C@@H](N)CC(C)C)nn3)CC2)n1	0	0	0	0	-	-	-
Cc1cccn2c(=O)c3cc(C(=O)NC4CCS(=O)(=O)C4)sc3nc12 (stereo not drawn)	0	0	0	0	21.7	52.7	42.6	EDANS interf=0
FC(F)(F)c1cc(-c2cccs2)nc2ncnn12	0	0	0	0	19	67	66
COc1ccc(-c2cc3nnc(-c4ccccc4)nc3s2)cc1	0	0	0	0	0	-	-
Cc1cnc(CNC(=O)c2csc(COCCO)n2)cn1	0	0	0	0	0	-	-
N#Cc1c(C(F)(F)F)cc(-c2ccc(Cl)cc2)[nH]c1=O	0	0	0	0	21	-	-
CCNC(=O)C1CCCN(C(=O)c2cc(OC)c(OC)c(OC)c2)CC1 (stereo not drawn)	0	0	0	0	0	-	-
O=C(O)COc1ccc2nsnc2c1Cl	0	0	0	0	19.5	26.8	23.7
CNc1cc(-c2cccc(OC)c2F)nc2ccnn12	0	0	0	0	38	28	27
O=c1cc(CN2CCN(S(=O)(=O)c3ccc4c(c3)OCCO4)CC2)c2ccc(O)cc2o1	0	0	0	0	43	62	67
CN1C(=O)c2ccccc2N(C)C1c1ccc(F)cc1 (stereo not drawn)	0	0	0	0	18.5	26.8	14.1	EDANS interf=0
COc1cc2c(cc1OC)[N+]([O-])=C(c1ccccc1)C2=O	0	0	0	0	0	-	-
Cc1ccsc1C1Nc2ccccc2-c2nc3ccccc3n21 (stereo not drawn)	0	0	0	0	63.4	0	0
Cc1cccc([C@@H]2[C@@H]3C(=O)N(Cc4ccccc4)C(=O)[C@@H]3[C@]3(Cc4ccc(Cl)cc4)C(=O)N(c4ccccc4)C(=O)N23)c1	0	0	0	0	0	-	-
SMILES	ADAM10 inh	PLC-gamma1 inh	ADAM17 inh	PLCb3 inh	proKLK7 act	KLK7 act conf	EDANS interfere	others
COC(=O)C[C@H]1CC[C@@H](NS(=O)(=O)c2ccccc2)[C@@H](CO)O1	0	0	0	0	0	-	-
COc1ccc(-c2cc(C(=O)NCCCN3CCCC3=O)c3ccccc3n2)cc1	0	0	0	0	34.6	29.1	31.3
Cc1ccc(CNC(=O)Cc2ccc(NC3=NC4CS(=O)(=O)CC4S3)cc2)cc1 (stereo not drawn)	0	0	0	0	0	-	-
CC(C)Sc1nc(N2CCOCC2)c2c(c1C#N)CC(C)(C)N(C)C2	0	0	0	0	35	0	0
OC(c1ccco1)c1nc(-c2ccc(F)c(Cl)c2)cs1 (stereo not drawn)	0	0	0	0	0	-	-
CCc1ccc(NC(=O)c2cccc(NC3=NC4CS(=O)(=O)CC4S3)c2)cc1 (stereo not drawn)	0	0	0	0	0	-	-
COc1ccc(OCCC(=O)OCC(=O)Nc2cccc(S(=O)(=O)N3CCOCC3)c2)cc1	0	0	0	0	0	-	-
CC[C@]12c3[nH]c4cc(-c5ccco5)ccc4c3CCN1C(=O)[C@@H](CC(=O)NCCCN(C)C)C[C@@H]2C(=O)N1CCN(C(=O)C2CC2)CC1	0	0	0	0	64	52	66
CSCC[C@H](NC(=O)OCc1ccccc1)C(=O)O	0	0	0	0	0	-	-
Cc1c(O)ccc2c(CC(=O)N[C@@H](Cc3ccc(O)cc3)C(=O)O)cc(=O)oc12	0	0	0	0	39	65	68
CCCCCCCCN1[C@@H](CC(=O)O)c2cc(C(F)(F)F)ccc2S1(=O)=O	0	0	0	0	0	-	-
CCN(CC)CCN1C(=O)c2ccccc2NC1c1ccc(Br)cc1 (stereo not drawn)	0	0	0	0	61	0	23
COC(=O)[C@]12C[C@H](CC(=O)NCc3ccc(OC)c(OC)c3)C(=O)N(Cc3ccco3)C1=C[C@H](C(C)(C)C)O[C@@H]2C	0	0	0	0	0	-	-
CC(=O)NC(c1ccc(F)c(F)c1)c1nc(-c2cnn(C)c2)cs1 (stereo not drawn)	0	0	0	0	0	-	-
Cc1ccc(S(=O)(=O)NCN2C(=O)c3ccccc3C2=O)cc1	0	0	0	0	0	-	-
Cc1nn2c(-c3ccccc3)c(-c3ccccc3)nc2[nH]c1=O	0	0	0	0	0	-	-
Cc1ccc(C2C=C(c3ccccc3)Nc3nc(N4C(=O)CCC4=O)nn32)cc1 (stereo not drawn)	0	0	0	0	91	0	0
CCC(NC(=O)CCc1c(C)c2cc3c(C)c(C)oc3cc2oc1=O)C(=O)N[C@@H](Cc1ccccc1)C(=O)O (stereo partly drawn)	0	0	0	0	14	13	8.7	EDANS interf=0
CN(C)/C=N/c1nc2nccc(-c3ccc(Cl)cc3)n2n1	0	0	0	0	18	66	69
Cc1ccccc1-n1c2nc(=O)n(C)c(=O)c-2cc2ccccc21	0	0	0	0	21	30	19	EDANS interf=0
COC(=O)C1=NN(c2ccccc2OC)C2C(=O)N(c3ccccc3OC)C(=O)C12 (stereo not drawn)	0	0	0	0	15	0	11
Cc1ccc(NC(=O)N(Cc2ccco2)C(C)c2ccco2)cc1C (stereo not drawn)	0	0	0	0	0	-	-
O=c1c(-c2ccccc2)coc2c(CN3CCCC3)c(O)ccc12	0	0	0	0	66.5	38.8	48.6
COc1ccc(-c2c(-c3cc(OC)cc(OC)c3)n(C)c3ccc(-c4cc(F)cc(OC)c4)cc23)cc1	0	0	0	0	0	-	-
